ALDH1A1 inh – inhibitors of human aldehyde dehydrogenase 1A1. P00352. Purified ALDH1A1, NADH fluorescence, propionaldehyde substrate. Potency, µM (titrated, usually from 75.3 µM), inactives show at the highest dose activity, negative = inhibition, most hits filed as inhibitors. 220,000 compounds, 7.3% hits. AID 1030; active means well fitted inhibition curve with a large enough effect, not every such curve was filed as active; inconclusive means small, poorly fitted or top-dose-only effect, or another doubt; inactive means no such curve, though single readings can be large or run the other way;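 further: plate controls were no enzyme wells and a reference inhibitor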
Target sequence (P00352 whole entry, looked up): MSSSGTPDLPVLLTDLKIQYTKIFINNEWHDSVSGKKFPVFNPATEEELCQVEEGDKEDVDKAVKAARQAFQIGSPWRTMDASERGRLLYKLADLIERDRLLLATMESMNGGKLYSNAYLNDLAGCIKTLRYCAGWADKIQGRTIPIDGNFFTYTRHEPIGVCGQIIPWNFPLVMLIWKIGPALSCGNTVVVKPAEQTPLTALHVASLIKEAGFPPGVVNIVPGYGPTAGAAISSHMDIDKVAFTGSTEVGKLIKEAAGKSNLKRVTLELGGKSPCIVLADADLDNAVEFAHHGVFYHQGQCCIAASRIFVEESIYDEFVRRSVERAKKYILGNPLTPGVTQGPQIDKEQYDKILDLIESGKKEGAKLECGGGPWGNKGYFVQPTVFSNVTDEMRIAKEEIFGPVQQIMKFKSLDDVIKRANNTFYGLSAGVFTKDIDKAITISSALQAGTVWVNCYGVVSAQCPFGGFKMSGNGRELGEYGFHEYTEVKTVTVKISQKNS
Gal4-VP16 FLuc – counter-screen for ROR gamma inhibitors: Gal4-VP16 reporter | Drosophila S2 Gal4-VP16 UAS-luciferase, luminescence, 20 h | 310,000 compounds, 3.5% hits | Potency, µM (titrated, usually from 53.6 µM), inactives show at the top dose activity, negative = inhibition, usual class: inhibitors;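 further: Gal4-VP16 expression switched on by copper sulfate through the metallothionein promoter; nearly all actives have a fitted effect of over 50% in size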
RORgamma inh – ROR gamma (mouse) transcription inhibition; AID 2551; 310,000 compounds, 5.4% hits; Drosophila S2 Gal4-RORgamma UAS-luciferase reporter, 20 h; P51450; Potency, µM (doses to about 53.6 µM), for the others: at the highest dose activity change, negative = inhibition, hits mostly inhibitors; further: nearly all actives have a fitted effect of over 60% in size
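Stable Schneider cell line, Gal4 DNA-binding domain fused to ROR gamma, UAS-luciferase. Cmpd 1 hr RT → CuSO4 700 uM final → 20 hr RT → luciferase reagent 10 min → luminescence.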
PLK1 PBD inh – PLK1 (human) polo-box domain binding inhibition; P53350; Plk1 PBD binding of FITC phosphopeptide, fluorescence polarization; Potency, µM, for inactives: max response, negative = inhibition, hits mostly inhibitors; 360,000 compounds, 2.8% hits; further: series mostly up to about 57 µM; nearly all actives have a fitted effect of over 65% in size
Sfp inh – Sfp phosphopantetheinyl transferase inhibition. Q9F4F7. Biochemical Sfp PPTase activity, qHTS. Potency, µM, inactives show largest response in the series, negative = inhibition, usual class: inhibitors. 310,000 compounds, 3.5% hits. AID 1490;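 further: the enzyme is Sfp with the accession as filed and its product quenches rhodamine fluorescence; 0% = enzyme reaction without inhibitor and -100% = no enzyme wells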
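After 15 min at room temperature with compound, 15 nM Sfp received 5 uM rhodamine-CoA plus 12.5 uM BHQ-2-ybbR (50 mM Hepes pH 7.6, 10 mM MgCl2). Rate came from the fluorescence difference over 30 min, ex 525/em 598 nm.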
The depositor's hits bear a star; u = inconclusive; x = no result shown; [ ] = another dose, or the depositor's remark. Most compounds without a hit are left out; they make up all but 12% or so of the library. Unless noted, the call rests on the fitted dose curve; in most records, active means well fitted curve in the direction sought with a large enough effect; inconclusive means small, poorly fitted or top-dose-only effect, or another doubt; inactive means no such curve, though single readings can be large; an effect the other way counts as inactive or inconclusive. Unless noted, on the % scale 0 is the no-effect control and ±100 the full control effect; potency means the concentration at half of the fitted maximal effect.

SMILES	ALDH1A1 inh	Gal4-VP16 FLuc	RORgamma inh	PLK1 PBD inh	Sfp inh
Cc1onc(-c2c(F)cccc2Cl)c1C(=O)Nc1nnc(C(F)(F)F)s1	x	u	u	-15%	20%
O=C1c2ccccc2C(=O)N1OS(=O)(=O)c1ccccc1	u	16µM*	u	x	10µM*
Fc1cccc(CN2CCN(c3ncccn3)CC2)c1	13µM*	16%	31%	2%	45µM*
CC(=C1C(=O)c2ccccc2C1=O)N1CCN(CCN=CC2=C(O)CC(C)(C)CC2=O)CC1	14µM*	-3%	0%	-9%	13%
COc1cc2ccccc2cc1C(=O)NC(=S)Nc1cccc(C(=O)O)c1	u	2%[10 µM]	u	u	2%
Cc1ccc(S(=O)(=O)N2CCN(CC(=O)NC3CCCc4ccccc43)CC2)c(C)c1 (stereo not drawn)	13µM*	1%	-4%	-6%	-19%
CC(C)(C)C1CCC(=NNS(=O)(=O)c2ccc(Br)cc2)CC1 (stereo not drawn)	1.4µM*	1%	-19%	-3%	14%
O=C(O)C1C2C=CC(O2)C1C(=O)Nc1ccc2c(c1)OCCO2 (stereo not drawn)	11µM*	3%	-33%	x	-17%
COc1cccc(NC(=O)CN(C)CC(=O)Nc2ccccc2-c2ccccc2)c1	u	-12%	14%	-12%	-28%
CCOCC(=O)Nc1nc2ccc(OC)cc2s1	18µM*	-20%	-31%	-8%	-1%
CCN(CC)S(=O)(=O)c1ccc(O)c(C(=O)OCC(=O)N2CCCc3ccccc32)c1	x	x	x	-3%	x
Cc1cccc2cc(C#N)c(NCc3ccccc3)nc12	u	7.1µM*	5.6µM*	-4%	u
N=c1ccn2c(n1)O[C@H]1[C@@H](O)[C@@H](CO)O[C@H]12	-4%	x	x	x	x
CC(C)OC(=O)c1cccc(C(=O)Oc2ccc(Br)cc2)n1	6%	-7%	-11%	-18%	7%
Cc1nn(CC(C)C)c(Cl)c1C(=O)N(C)CC(=O)Nc1ccc(Cl)cc1	x	x	x	2%	x
CCOC(=O)c1nnc(-c2ccccc2)nc1NCc1ccc(Cl)cc1	u	11%	18%	-2%	50µM*
COC(=O)C(Cc1ccc(O)cc1)NC(=O)c1ccccc1 (stereo not drawn)	3%	u	2.2µM*	1%	8%
O=C(NC(=S)NCC1CCCO1)C(c1ccccc1)c1ccccc1 (stereo not drawn)	-7%	6.3µM*	7.1µM*	-1%	14%
O=C(c1oc2ccccc2c1CSCc1ccccc1)N1CCN(c2ncccn2)CC1	13µM*	-7%	u	-18%	-4%
O=[N+]([O-])c1ccccc1/C=C/C=N/N1CCCCC1	u	20%	-7%	-4%	19%
Cc1ccc(NC(=S)Nc2cccc(-c3n[nH]c(=S)o3)c2)cc1	x	u	u	u	50µM*
Cc1ccccc1NC(=O)CSCC(=O)Nc1ccccc1C	-1%	-4%	0%	-2%	2%
COc1ccccc1Cn1c(=S)[nH]c2ccc(Br)cc2c1=O	x	5.6µM*	2µM*	-14%	19%
Cc1ccc2ccccc2[n+]1CCCS(=O)(=O)[O-]	u	-6%	1%	-26%	24%
O=C1C(Cl)=C(NCCc2ccccc2)C(=O)c2ccccc21	x	x	x	2.7µM*	x
SMILES	ALDH1A1 inh	Gal4-VP16 FLuc	RORgamma inh	PLK1 PBD inh	Sfp inh
O=C(Nc1ccc2c(c1)OCCO2)C(c1ccncc1)n1c(=O)c(-c2cc3ccccc3[nH]2)nc2ccccc21 (stereo not drawn)	x	x	x	-13%	x
CC[C@]12CCCN3CCc4c(n(c5ccccc45)C(=O)C1)[C@H]32	7%	4%	0%	x	9%
COc1ccc(Cn2nnnc2C(c2cc3ccc(OC)cc3[nH]c2=O)N2CCCCCC2)cc1 (stereo not drawn)	u	-5%	14%	-14%	-25%
Cc1oc(/C=N/NC(=O)CN(c2ccccc2Cl)S(C)(=O)=O)cc1Br	0%	-6%	22%	-9%	-2%
Cc1cc(NC(=O)c2c(-c3c(F)cccc3Cl)noc2C)no1	x	0%	-6%	-8%	20%
COc1ccc(COC(=O)N/N=C2/C[C@@H](O)[C@@H](O)[C@@H]3[C@@H]4C(=O)N(C[C@@H]5CCCO5)C(=O)[C@H]4CC[C@H]23)cc1	-3%[13.5 µM]	-10%[10 µM]	-1%[10 µM]	x	-6%
Cc1cc(C(=O)NCCC2=CCCCC2)c(C)o1	11µM*	u	10µM*	u	35µM*
CC(/C=C1\SC(=S)N(C(C(=O)O)C(C)C)C1=O)=C\c1ccccc1 (stereo not drawn)	u	-4%	9%	24µM*	u
O=C(O)COc1ccc(/C=N/NC(=O)COc2nsnc2N2CCOCC2)cc1	u	-1%	4%	-2%	-13%
Cc1cc(C)nc(NNC(=O)c2ccccc2O)n1	10%	3%	11µM*	3%	u
COc1ccc(C(C)=O)cc1CSc1nc(C)cc(C)n1	u	3%	-13%	-4%	-16%
O=C1/C(=C\c2ccc(O)c(O)c2)N=C2CCCCCN12	x	-14%	u	49%	56µM*
CCOC(=O)Cc1csc(NC(=S)NC(=O)c2cc(OC)c(OC)c(OC)c2)n1	x	4%	u	-12%	u
CCN(CC)C(=O)c1cccc(-c2csc(C(C)(O)c3ccncc3)n2)c1 (stereo not drawn)	x	x	x	2%	x
CC[n+]1c(/C=C(\C)SC)sc2ccccc21	6µM*	u	u	u	79µM*
CCc1nc2c(OCc3ccccc3C)cccn2c1N(C)C(=O)C1CC1	x	x	x	4%	x
COc1ccccc1/C=C/C(=O)NCC(=O)N/N=C/c1ccccc1	-18%	9%	6%	-8%	-21%
O=[N+]([O-])c1cccc(-c2ccc(C(=S)N3CCN(c4ccccc4)CC3)o2)c1	x	14%	21%	12µM*	13µM*
Cc1ccc(NC(=O)CN(C)CC(=O)Nc2ccccc2-c2ccccc2)cc1	14µM*	-4%	24%	-7%	-20%
O=C(NC(=S)Nc1ccccc1N1CCCC1)c1ccc(F)cc1	7.5µM*	-64%	1.6µM*	u	u
O=c1cc(-c2ccccc2)oc2ccc(Br)cc12	x	x	x	3%	x
CCOC(=O)CCc1c(C)nc(SCc2ccc(C(=O)O)cc2)c(C#N)c1C	x	0%	-17%	-17%	4%
COc1ccc(-c2[nH]ncc2CN(C)C(C)c2ccncn2)c(F)c1 (stereo not drawn)	u	0%	-15%	-6%	9%
CCn1cc(C(=O)N2CCN(c3ccc(OC)cc3)CC2)c(=O)c2cc(S(=O)(=O)N3CCCCC3)ccc21	11µM*	-2%	24%	-4%	5%
Cc1ccc2cc(CN(C(=O)c3ccco3)c3cccc(C)c3C)c(=O)[nH]c2c1	x	-2%	-5%	u	32µM*
CCN(CC)c1ccc(Nc2nc(N3CCOCC3)c3ccccc3n2)cc1	u	11µM*	-42%	-2%	u
O=C1c2cccnc2C(Nc2ccc(Br)cc2)N1Cc1cccs1 (stereo not drawn)	6.3µM*	-2%	45%	-29%	-18%
COc1ccc(CN2CN(S(=O)(=O)c3ccccc3)c3nc4ccccc4nc32)cc1	x	-16%	44%	3%	4%
Cc1cc2nc3c(=O)[nH]c(=O)nc-3n(CC(O)C(O)C(O)CO)c2cc1C (stereo not drawn)	u	1%	-37%	x	15%
COC(=O)C1C[C@@H]2C3=C(C(=O)[C@@](C)(NC(=O)c4ccccc4)C3[C@H](C(=O)OC)C1)[C@H](C)n1c(=O)n(-c3ccccc3)c(=O)n12 (stereo partly drawn)	x	3%	23%	x	-9%

High-throughput results deposited in PubChem BioAssay by National Center for Advancing Translational Sciences (NCATS).
